Screening data deposited in PubChem by National Center for Advancing Translational Sciences (NCATS).
Rab9 promoter act = qHTS Assay for Rab9 Promoter Activators; Huh7 Rab9 promoter-luciferase reporter, luminescence, 24 h; Potency, µM (doses to about 9.22 µM), for the others: at the top dose activation, negative = inhibition, most hits filed as activators; 320,000 compounds, 2.8% hits; AID 485297, 2010; further: % of control where 0% means no effect; nearly all actives have a fitted effect of over 60% in size
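Promoter activation is measured as luciferase luminescence in Huh7 cells stably transfected with a Rab9 promoter–luciferase construct, following 24 h compound exposure at 37 °C and 10 min reagent incubation at ambient temperature.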
p53 reactivation = qHTS assay for re-activators of p53 using a Luc reporter. H1299 p53-A138V BP100-luciferase reporter, luminescence, 24 h. Potency, µM (top dose mostly 92.2 µM), for the others: at the top dose activity change, positive = activation, actives largely listed as activators. 320,000 compounds, 0.063% hits. AID 504706, 2011; further: % of control where 0% means no effect; nearly all actives have a fitted effect of over 45% in size
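H1299 (p53-null), stable ts p53-A138V + BP100-Luc; 1000 cells/well, Opti-MEM/10% FBS; cpd 4 pt, 1:5; 24 h, 37 deg C, 5% CO2; detection reagent 10 min RT; luminescence.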
ELG1 genotox = qHTS screen for small molecules that induce genotoxicity in human embryonic kidney (HEK293T) cells expressing luciferase-tagged ELG1; HEK293T ELG1-luciferase reporter, luminescence, 16 h; Potency, µM (highest dose often 46 µM), inactives show at the highest dose activity change, positive = activation, usual class: activators; 330,000 compounds, 1.3% hits; further: % of control where 0% means no effect; nearly all actives have a fitted effect of over 60% in size
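Step 1: seed 2,000 HEK293T ELG1-luciferase cells per well. Step 2: add compound or DMSO, incubate 16 hr at 37 °C. Step 3: ONE-Glo, 30 min at room temperature, read luminescence.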
NPC1 promoter act = qHTS Assay for NPC1 Promoter Activators; Huh7 NPC1 promoter luciferase reporter, 24 h; Potency, µM (highest dose often 9.22 µM), for inactives: at the top dose activation, hits mostly activators; 320,000 compounds, 2.4% hits; AID 485313, 2010; further: % of control where 0% means no effect; nearly all actives have a fitted effect of over 60% in size
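Compounds in DMSO were transferred onto Huh7 NPC1-luciferase reporter cells pre-incubated 2 h; after 24 h at 37 °C, Amplite reagent was dispensed and luminescence recorded 10 min later.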
SMN2 splice enh = qHTS Assay for Enhancers of SMN2 Splice Variant Expression; HEK293 SMN2-luciferase splicing reporter, luminescence, 30-36 h; Potency, µM (highest dose often 46.1 µM), inactives show at the highest dose activity change, positive = activation, usual class: activators; 210,000 compounds, 2.8% hits; further: % of control where 0% means no effect; nearly all actives have a fitted effect of over 55% in size
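HEK293 cells carry an SMN2 minigene-luciferase reporter in which exon 7 inclusion puts luciferase in frame. Cells were seeded at 2000 cells/well, attached for 10-12 hours, then exposed to compounds for 30-36 hours at 37C before ONE-Glo luminescence.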
FLuc modulator = qHTS profiling assay for firefly luciferase inhibitor/activator using purifed enzyme and Km concentrations of substrates (counterscreen for miR-21 project); 360,000 compounds, 6.9% hits; Potency, µM (top dose mostly 57.5 µM), without a hit: top-dose activity change, negative = inhibition, actives largely listed as inhibitors; purified FLuc, Km substrates, luminescence inhibition; Luciferin 4-monooxygenase (Photinus pyralis), P08659;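 further: plate controls were vehicle for no effect and reference inhibitor for full effect; nearly all actives have a fitted effect of over 55% in size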
Target sequence (P08659 whole entry, looked up): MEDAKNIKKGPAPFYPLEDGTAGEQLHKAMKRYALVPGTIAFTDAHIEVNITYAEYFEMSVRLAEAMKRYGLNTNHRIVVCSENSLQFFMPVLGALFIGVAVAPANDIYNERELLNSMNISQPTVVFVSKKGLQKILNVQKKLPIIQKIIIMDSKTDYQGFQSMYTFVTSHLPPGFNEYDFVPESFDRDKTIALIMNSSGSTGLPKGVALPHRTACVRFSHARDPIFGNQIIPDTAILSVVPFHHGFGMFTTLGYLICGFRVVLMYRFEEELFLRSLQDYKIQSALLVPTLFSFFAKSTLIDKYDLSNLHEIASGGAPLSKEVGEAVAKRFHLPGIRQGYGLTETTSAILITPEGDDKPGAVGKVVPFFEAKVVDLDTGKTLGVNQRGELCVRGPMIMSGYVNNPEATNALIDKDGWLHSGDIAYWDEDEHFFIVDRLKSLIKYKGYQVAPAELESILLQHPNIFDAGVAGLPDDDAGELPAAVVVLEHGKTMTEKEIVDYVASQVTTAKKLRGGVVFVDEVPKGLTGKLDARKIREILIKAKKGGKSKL
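Purified P. pyralis luciferase, 10 nM final, with Km-level 10 uM D-luciferin and 10 uM ATP in 50 mM Tris acetate pH 7.5, 10 mM Mg acetate, 0.01% Tween-20, 0.05% BSA; 6-point qHTS titration about 60 µM downward; luminescence read.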
An asterisk follows results filed as active; [ ] = remark or other dose. The list is not random: actives were taken first. Their share in the collection is about 7.4%. The call rests on the fitted dose curve; in most records, active means well fitted curve in the direction sought with a large enough effect; inconclusive means small, poorly fitted or top-dose-only effect, or another doubt; inactive means no such curve, though single readings can be large; an effect the other way counts as inactive or inconclusive. Potency means the concentration at half of the fitted maximal effect.

How did COc1ccccc1/C=C1\CCC(C2CCCC2)C1=O (centres undefined) do in these assays?
Rab9 promoter act: 21%; p53 reactivation: inconclusive; ELG1 genotox: 15%; NPC1 promoter act: 18%; FLuc modulator: 19µM*

What do the screens show for `Cc1ccc(-c2nc3ccccc3s2)cc1NC(=S)NC(=O)c1ccccc1`?
Rab9 promoter act: 12%; p53 reactivation: inconclusive; ELG1 genotox: inconclusive; NPC1 promoter act: 12%; SMN2 splice enh: -6%; FLuc modulator: 9.5µM*

How did COc1ccccc1CC(=O)Nc1ccc2c(C)cc(=O)oc2c1 do in these assays?
Rab9 promoter act: -5%; p53 reactivation: -13%; ELG1 genotox: 0%; NPC1 promoter act: -3%; FLuc modulator: -4%

Results for Cc1ccccc1NC(=O)c1nc2nccc(C)n2n1 ?
Rab9 promoter act: 3.5µM*; p53 reactivation: -1%; ELG1 genotox: inconclusive; NPC1 promoter act: inconclusive; SMN2 splice enh: 14µM*; FLuc modulator: inconclusive

How did Cc1cc(C)cc(C(=O)Nc2cc3c4c(c2)CC(=O)N4CCC3)c1 do in these assays?
Rab9 promoter act: -4%; p53 reactivation: -12%; ELG1 genotox: 3%; NPC1 promoter act: -6%; FLuc modulator: 7%

What do the screens show for `N/C(=N\OC(=O)c1cccs1)c1cccc(Br)c1`?
Rab9 promoter act: 1%; p53 reactivation: 6%; ELG1 genotox: inconclusive; NPC1 promoter act: -1%; SMN2 splice enh: 12%; FLuc modulator: 1.1µM*

How did CC1CCN(c2ccc(C(=O)NCc3cccs3)cn2)CC1 do in these assays?
Rab9 promoter act: inconclusive; p53 reactivation: inconclusive; ELG1 genotox: inconclusive; NPC1 promoter act: inconclusive; SMN2 splice enh: 15%; FLuc modulator: 24µM*

What do the screens show for `Cc1cccc(/C(N)=N/OC(=O)c2cccs2)c1`?
Rab9 promoter act: 1.3µM*; p53 reactivation: 23%; ELG1 genotox: inconclusive; NPC1 promoter act: 1.1µM*; SMN2 splice enh: inconclusive; FLuc modulator: 0.76µM*

Results for CC(=O)Oc1ccc(C(=O)Nc2ccccc2C(=O)NCC(C)C)cc1 ?
Rab9 promoter act: -14%; p53 reactivation: -1%; ELG1 genotox: -1%; NPC1 promoter act: 0%; SMN2 splice enh: inconclusive; FLuc modulator: inconclusive

Results for Cc1cc(-n2c(C)nc3ccccc3c2=O)ccc1NC(=O)c1cccc([N+](=O)[O-])c1C ?
FLuc modulator: 3%

Results for Cc1c(O)cc2c(c1O)C(=O)CC(c1ccccc1)O2 (centres undefined) ?
Rab9 promoter act: -2%; p53 reactivation: 3%; ELG1 genotox: 3%; NPC1 promoter act: 1%; FLuc modulator: -19%

Results for C/C(=C\c1ccccc1)C(=O)Nc1nccs1 ?
Rab9 promoter act: 3.5µM*; p53 reactivation: 0%; ELG1 genotox: inconclusive; NPC1 promoter act: 2.5µM*; SMN2 splice enh: 11µM*; FLuc modulator: 9.5µM*

What do the screens show for `COc1ccccc1-c1noc(-c2cccnc2)n1`?
Rab9 promoter act: 14%; p53 reactivation: 30%; ELG1 genotox: 21µM*; NPC1 promoter act: 22%; SMN2 splice enh: 1%; FLuc modulator: inconclusive

How did COC(=O)n1c(=S)oc2cc(Cl)ccc21 do in these assays?
Rab9 promoter act: 3%; p53 reactivation: 2%; ELG1 genotox: -2%; NPC1 promoter act: 3%; SMN2 splice enh: 47%; FLuc modulator: inconclusive

Results for O=C1N(c2ccccc2)C[C@@H]2C[C@@H](c3cccs3)N3CCC[C@@]123 ?
Rab9 promoter act: -32%; p53 reactivation: -3%; ELG1 genotox: -7%; NPC1 promoter act: -23%; SMN2 splice enh: 22µM*; FLuc modulator: -5%

Results for Clc1ccc(/C=N/N2CCCCC2)cc1 ?
Rab9 promoter act: 22%; p53 reactivation: 7%; ELG1 genotox: 12%; NPC1 promoter act: 12%; FLuc modulator: 11µM*
